Compound activity (PubChem)
CYP2C9 activ: human CYP2C9 activators, primary screen, biochemical, luminescence; Cytochrome P450 2C9 (Homo sapiens), P11712; recombinant CYP2C9, luciferin-H conversion; active compounds read high; factor 1 = untreated enzyme, 0 = blocked; activation factor at 5 µM; 96,000 compounds, 1.4% hits; AID 1024, 2008;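 active = activation factor of 2 or more for CYP2C9 at a 5 µM dose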;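 also: 0 = sulfaphenazole-blocked wells and 1 = vehicle-only wells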
Target sequence (P11712 whole entry, looked up): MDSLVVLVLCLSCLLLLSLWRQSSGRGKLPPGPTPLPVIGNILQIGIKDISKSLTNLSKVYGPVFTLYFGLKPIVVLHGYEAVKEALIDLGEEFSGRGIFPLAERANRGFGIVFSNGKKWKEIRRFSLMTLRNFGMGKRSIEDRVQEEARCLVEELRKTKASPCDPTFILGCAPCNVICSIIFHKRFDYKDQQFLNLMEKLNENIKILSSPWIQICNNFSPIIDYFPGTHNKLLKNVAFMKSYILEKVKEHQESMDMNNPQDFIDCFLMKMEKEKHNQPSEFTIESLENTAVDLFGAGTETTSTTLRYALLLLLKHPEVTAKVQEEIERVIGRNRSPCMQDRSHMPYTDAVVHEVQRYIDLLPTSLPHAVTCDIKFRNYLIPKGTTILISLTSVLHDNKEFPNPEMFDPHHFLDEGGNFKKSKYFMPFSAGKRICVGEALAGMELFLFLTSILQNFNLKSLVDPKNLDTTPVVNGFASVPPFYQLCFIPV
CYP2C19 activ: human CYP2C19 activators, primary screen, biochemical, luminescence; activation factor at 5 µM; Cytochrome P450 2C19 (Homo sapiens), P33261; AID 1025, 2008; recombinant CYP2C19, luciferin-H EGE luminescence; active compounds read high; 0 = fully inhibited enzyme, 1 = untreated enzyme; 96,000 tested, under 10 active;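 active = activation factor of at least 2 at 5 µM in the primary screen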;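 also: 0 = wells with 2.5 mM tranylcypromine and 1 = vehicle-only wells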
CYP2C9 inhib: blockers of cytochrome P450 2C9 activity – biochemical, luminescence, ADME assay, primary screen; 96,000 compounds, 20% hits; AID 777, 2007; CYP2C9 Supersomes, luciferin-H conversion; inhibition, % at 5 µM; P11712;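 active = blocking of liver enzyme CYP2C9 beyond about 50% at 5 µM, limit read from the data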
CYP2C19 inh: blockers of cytochrome P450 2C19 activity – biochemical, luminescence, ADME assay, primary screen; CYP2C19 Supersomes, luciferin-H EGE luminescence, 30 min; 96,000 compounds, 21% hits; AID 778, 2007; inhibition, % at 5 µM; P33261;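 active = CYP2C19 inhibition above a set limit at 5 µM in the primary screen, cut at about 50% in these data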;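 also: plate controls were negative control wells for no effect and 2.5 mM tranylcypromine positive control for full effect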
PostGolgi yeast: phenotypic screen on post-Golgi transport, primary screen; post-Golgi transport phenotypic cell assay; inhibition, % at 10 µM; 98,000 compounds, 0.9% hits; AID 739, 2007;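 also: yeast cells grown in 1536-well plates; yeast grown about 18 h at 30C before absorbance read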
PostGolgi ctrl: growth inhibition of yeast control strain, primary screen, counter-screen for post-Golgi transport modulator project; inhibition, % at 10 µM; 98,000 compounds, 5% hits; efflux-deficient yeast background strain, growth absorbance A615, 16 h
* marks the source's active call; other numbers are inactive results; / = no result shown. Shown are actives, neighbours in structure and some others; about 32% of the full set was active somewhere. Rule as the data show it, unless noted: active = inhibition above about 30%; inactive = the rest.

SMILES	CYP2C9 activ	CYP2C19 activ	CYP2C9 inhib	CYP2C19 inh	PostGolgi yeast	PostGolgi ctrl
CCCN(CCC)CCCOC(=O)c1ccc(Cl)cc1Cl	0.9	0.9	8.9	11.0	26.6	2.9
CCOc1ccc2nc(NC(=O)Cn3cnc4c3c(=O)n(C)c(=O)n4C)sc2c1	0.9	0.3	14.8	69.1*	4.0	-2.4
CCCn1nc(CC(=O)OCC)c2ccccc2c1=O	0.8	0.8	22.7	16.9	0.8	2.8
CCCc1[nH]nc2c1C(c1cc(OC)cc(OC)c1)C(C#N)=C(N)O2 (centres undefined)	0.7	0.7	31.4	34.1	10.2	-4.4
O=C(NCC(c1cccnc1)N1CCOCC1)c1cccs1 (centres undefined)	1.1	1.2	-10.1	-15.8	-12.2	2.8
Cc1ccc2c(Cl)c(C(=O)NCC3CCCO3)sc2c1 (centres undefined)	0.9	0.7	6.7	28.5	-5.6	14.5
CCc1nc(SCC(=O)NCC2CCCO2)c2oc3ccccc3c2n1 (centres undefined)	0.6	0.2	42.8	76.6*	-3.0	-2.3
COC(=O)c1cc(Br)c(=O)n(Cc2ccc3c(c2)OCO3)c1	0.2	0.1	79.9*	87.2*	21.4	-0.2
Cc1ccc(-c2nnn(CC(=O)N(Cc3cccs3)C(C(=O)NC3CCCC3)c3ccco3)n2)o1 (centres undefined)	0.8	0.9	21.9	14.3	-16.4	8.3
COCCn1c(=S)[nH]c2cc(C(=O)NCC3CCCO3)ccc2c1=O (centres undefined)	0.5	0.2	51.8*	75.6*	-2.9	0.3
O=C(CCC(NC(=O)OCc1ccccc1)C(=O)OCC(=O)N1CCCCC1)OCC(=O)N1CCCCC1 (centres undefined)	0.1	0.2	91.7*	83.2*	-2.5	1.2
CS(=O)(=O)N(CC(=O)Nc1cccc(F)c1)c1cccc([N+](=O)[O-])c1	0.4	0.7	60.6*	25.6	8.3	5.5
CCC(=O)Nc1cccc(NC(=O)CSc2nnc(-c3ccc(NS(C)(=O)=O)cc3)n2CC)c1	0.5	0.6	54.2*	35.6	-1.4	14.9
O=S(=O)(Nc1ccc(-c2csc(-c3ccccc3)n2)cc1)c1ccc(F)cc1	0	0.9	97.2*	7.5	2.0	25.4
CC(=O)NS(=O)(=O)c1ccc(NS(=O)(=O)c2ccc(F)cc2)cc1	0.4	1	59.2*	2.6	-2.3	-1.8
O=c1ccc(/C=C/c2ccccc2)nn1Cc1ccc(Cl)cc1Cl	0.6	0.7	42.0	27.4	-10.8	24.3
COc1ccc(S(=O)(=O)Cc2ccc(C(=O)N3CCN(c4ccccn4)CC3)o2)cc1	0.2	0.7	80.6*	30.5	-10.2	13.2
Cc1ccc(CSc2nnc(-c3ccc4c(c3)OCO4)o2)cc1	0.8	0.9	15.4	12.7	-3.2	7.1
Cc1c(C(=O)NCCSCc2ccc(Cl)cc2Cl)cccc1[N+](=O)[O-]	1	1	-2.7	-1.5	1.0	54.5*
CCn1c(CNc2ccccc2Cl)nnc1SCC(=O)OC1CCCCC1	0.6	0.3	45.0	70.1*	0.0	17.5
Cc1cc(C(F)(F)F)nn1CC(=O)N1CCOCC1	0.9	1	11.9	0.5	-1.0	-2.8
COc1ccc(CNC(=O)c2ccc(S(=O)(=O)N3CCCC3)cc2)cc1OC	0.5	1	48.3	4.1	1.2	3.2
Cc1ccc(Sc2cc(Cl)nc(N)n2)cc1	1	1	3.8	4.0	-7.5	9.7
CCCOc1ccc(/C=C/C(=O)Nc2ccc([N+](=O)[O-])cc2C)cc1	0.8	1	15.5	3.7	-6.2	12.1
N#Cc1nc(COc2ccccc2)oc1N1CCC(Cc2ccccc2)CC1	0.1	0.4	87.4*	55.1*	-4.5	40.3*
SMILES	CYP2C9 activ	CYP2C19 activ	CYP2C9 inhib	CYP2C19 inh	PostGolgi yeast	PostGolgi ctrl
CCCOC(=O)c1ccc(NC(=O)COC)cc1	0.7	0.9	28.4	9.1	-1.0	7.8
O=c1ccc(/C=C/c2ccccc2)nn1Cc1ccccc1Cl	0.5	0.6	51.9*	35.1	-4.9	40.6*
C#CC(=O)N(c1cc(OC)ccc1OC)C(C(=O)NC1CCCC1)c1cccs1 (centres undefined)	0.8	0.7	25.0	27.5	13.8	-7.6
COc1ccc(OC)c(Nc2nc(-c3sc(N)nc3C)cs2)c1	0.3	0.5	73.3*	53.4*	-1.3	16.0
COCc1[nH]nc2c1C1(CCC3(CC1)OCCO3)C(C#N)=C(N)O2	1.2	1.1	-16.7	-9.6	-1.4	-3.2
CCOc1ccc(-n2cnnn2)cc1S(=O)(=O)Nc1c(C)cccc1C	0.6	0.9	35.7	12.3	-1.1	42.2*
O=C(CSc1ccccc1)Nc1ccncc1	0.1	0.1	85.3*	89.7*	-0.5	1.7
Cc1ccnc(NC2OC(=O)c3ccccc32)c1 (centres undefined)	1.2	0.8	-16.3	15.6	1.8	9.6
COc1ccc(-c2nc(C(N)=O)c3[nH]c(=O)n(-c4ccccc4OC)c3n2)c(OC)c1	0.8	0.9	19.2	12.7	-1.2	5.5
CCn1c(SCC(=O)Nc2sc3c(c2C#N)CCCC3)nnc1-c1ccco1	0.4	0.9	55.1*	14.8	-3.2	16.1
O=C(CSc1nc2ccccc2c(=O)[nH]1)N1CCN(S(=O)(=O)c2ccccc2)CC1	0.8	0.8	21.8	16.1	-4.9	0.5
O=C(OCc1c(Cl)cccc1Cl)c1cccnc1Cl	1.8	0.5	-77.8	52.0*	16.4	8.1
Fc1cc2nc(-c3ccncc3)[nH]c2cc1F	0.5	0.4	47.4	64.2*	-11.5	3.9
C=CCSc1nc(N)c(C#N)c(-c2ccc(C)cc2)c1C#N	0.4	0.6	63.4*	43.3	3.3	8.2
COc1ccc(OC)c(C2SCCN2S(=O)(=O)c2cccc(C(F)(F)F)c2)c1 (centres undefined)	0.5	0.1	53.4*	90.7*	-2.2	15.9
Cc1cnc(C(=O)OCC(=O)NC23CC4CC(CC(C4)C2)C3)cn1	0.7	1	30.9	3.9	-1.2	16.4
Cc1ccc(CSc2nc3c(c(=O)[nH]2)CCC3)cc1	0.4	0.9	56.1*	11.9	0.2	6.7
COc1cccc(CN2C(=O)C3(C(C#N)=C(N)OC4=C3C(=O)CCC4)c3ccccc32)c1 (centres undefined)	0.3	0.8	65.9*	22.7	34.5*	18.0
CCSc1nc(N)c(C#N)c(-c2ccccc2Cl)c1C#N	0.7	1.1	32.5	-5.7	1.8	1.2
CCc1nc(C)cn1S(=O)(=O)c1ccc(Cl)c(Cl)c1Cl	0.4	0.1	59.6*	94.9*	-0.7	17.3
O=C(CSc1n[nH]c(-c2cccs2)n1)N1CCN(S(=O)(=O)c2ccccc2)CC1	0.5	0.7	51.0*	31.7	6.3	-3.7
COc1ccc(-n2c3c(cc(C(=O)N4CCCCC4)c2=O)C(=O)CC(C)(C)C3)cc1	1.1	1.1	-14.8	-5.2	0.5	3.7
